Measured values reported in PubChem BioAssay (NCATS).
Where “and” joins values, the source holds several entries; their conditions need not be identical. Equal values may be shown once. Inconclusive results are not listed. Calls of active or inactive are those of the source. Unless noted, the call rests on the fitted dose curve; in most records, active means well fitted curve in the direction sought with a large enough effect; inconclusive means small, poorly fitted or top-dose-only effect, or another doubt; inactive means no such curve, though single readings can be large; an effect the other way counts as inactive or inconclusive.

What was measured:
[1] = Cell Viability - SH-SY5Y (AID 544); settings: SH-SY5Y neuroblastoma cell viability; viability change, negative = cytotoxic: at 92.2 µM (top of the series);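 further: cells exposed to compound for 40 hours; nearly all actives have a fitted effect of over 55% in size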; further: potency means the concentration at half of the fitted maximal effect;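 on viability change, negative = cytotoxic: 0% = DMSO alone and -100% = 100 µM tamoxifen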
Method in brief: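 SH-SY5Y, 1500 cells/well, 5 hr pre-incubation 37 °C; cpd 40 hr 37 °C; CellTiter-Glo 20 min RT; luminescence (ATP) read. qHTS concentration-response, Hill fit → AC50. Tamoxifen, doxorubicin as positive controls.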

[2] = Cellular Toxicity (caspase-3) Mesangial (AID 660);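 further: combined caspase 3 and 7 activity read by Caspase-Glo luminescence; cells exposed to compound for 16 h before the caspase read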
Method in brief: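 Luminescent Caspase-Glo 3/7 readout (aminoluciferin substrate cleavage, 20 min RT) after 16 h compound exposure at 37 °C of normal human mesangial cells. Signal increase normalized between DMSO basal and 100 uM tamoxifen; Hill-equation AC50.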

[3] = MultiTox-Fluor Cytotoxicity Assay - LYMP1-001 - Live Cells (AID 947);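 further: 0% = DMSO only and full inhibition = tetraoctylammonium bromide control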
[4] = molecular target: Estrogen receptor (Homo sapiens) (UniProt P03372); test: qHTS assay for small molecule antagonists of estrogen receptor alpha signaling (AID 588513; active means well fitted curve in the direction sought with a large enough effect in the signal ratio, with a control signal flat, not every such curve was filed as active; the % refers to the signal ratio; further: on the % scale 0 is the no-effect control and ±100 the full control effect)
Method in brief: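 Beta-lactamase reporter, antagonist mode, HEK 293 GripTite cells; 0.5nM E2 stimulus, 18 h, 37 C; CCF4 dye 2 h RT; fluorescence. IC50 and efficacy from Hill fits, normalized to E2 and DMSO.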

[5] = molecular target: Bile acid receptor (Homo sapiens) (UniProt Q96RI1); test: qHTS assay for small molecule antagonists of farnesoid X receptor signaling (AID 588526; calls by dose curve; further: on the % scale 0 is the no-effect control and ±100 the full control effect)
Method in brief: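 Antagonist mode: titrated compounds tested against chenodeoxycholic acid stimulation (normalized to 50 uM CDCA and DMSO) in GeneBLAzer HEK293T cells for 16 h. Beta-lactamase read by CCF4 fluorescence; IC50 from Hill fits.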

[6] = molecular target: Glucocorticoid receptor (Homo sapiens) (UniProt P04150); test: qHTS assay for small molecule antagonists of glucocorticoid receptor signaling (AID 588533; active means well fitted inhibition curve with a large enough effect in the signal ratio, with a control signal flat, not every such curve was filed as active; the % refers to the signal ratio;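 further: cells stimulated with 2 nM dexamethasone as agonist; on the % scale 0 is the no-effect control and ±100 the full control effect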)
Method in brief: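 Antagonist-mode qHTS: compound titrations added to GRE-bla HeLa cells, then dexamethasone 2 nM final; 18 h, 37 C. CCF4 FRET fluorescence normalized to dexamethasone and DMSO; IC50 from Hill fit.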

[7] = qHTS assay for small molecule antagonists of peroxisome proliferator-activated receptor delta signaling (AID 588535; active means well fitted inhibition curve with a large enough effect in the signal ratio, with a control signal flat, not every such curve was filed as active; the % refers to the signal ratio;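 on max response: cells co-treated with a PPAR-delta agonist as stimulator during compound exposure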); settings: HEK293T PPARd-UAS-bla, beta-lactamase FRET ratio, 18 h; 460 nm channel
Method in brief: (§1)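 Beta-lactamase reporter read-out (405 nm excitation, 460/530 nm emission) after CCF4 loading for 2 hrs at RT. HEK293T PPAR-delta-UAS-bla cells, 2% charcoal/dextran FBS, compounds for 18 hrs at 37 C. Hill fit gave IC50 and efficacy.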

[8] = molecular target: Peroxisome proliferator-activated receptor gamma (Homo sapiens) (UniProt P37231); test: qHTS assay for small molecule antagonists of peroxisome proliferator-activated receptor gamma signaling (AID 588537; active means well fitted inhibition curve with a large enough effect in the signal ratio, with a control signal flat, not every such curve was filed as active; the % refers to the signal ratio;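 further: reporter cells co-stimulated with 50 nM rosiglitazone agonist during compound treatment; % of control where 0% means no effect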)
Method in brief: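 Read-out: CCF4 fluorescence (ex 405, em 460/530 nm) after 2 h at RT. Cells were HEK293 carrying a UAS-bla reporter and treated 16 h at 37 C with compound plus rosiglitazone (50 nM final). Normalized to rosiglitazone and DMSO.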

[9] = qHTS assay for small molecule agonists of the antioxidant response element (ARE) signaling pathway (AID 651741; active means well fitted activation curve with a large enough effect in the signal ratio; the % refers to the signal ratio; further: % of control where 0% means no effect)
Method in brief: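 HepG2 ARE-bla reporter cells, 2,000/well; 5 h settle at 37 C/5% CO2; compound pin transfer (23 nL, DMSO); 16 h at 37 C; LiveBLAzer B/G FRET substrate, 2 h RT; fluorescence intensity read.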

[10] = qHTS assay for small molecule activators of the p53 signaling pathway (AID 651743; active means well fitted activation curve with a large enough effect in the signal ratio, not every such curve was filed as active; the % refers to the signal ratio; further: % of control where 0% means no effect); settings: HCT-116 p53RE-bla, beta-lactamase FRET ratio, 16 h; activation: stronger effect = higher value
Method in brief: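 Reporter: beta-lactamase driven by p53 response elements, stably integrated in HCT-116 cells. Cells seeded at 4,000/well, 5 h preincubation, compound (DMSO) 16 h at 37 C; B/G FRET substrate 2 h RT; fluorescence intensity read.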

[11] = molecular target: Estrogen receptor (Homo sapiens) (UniProt P03372); test: qHTS assay for small molecule agonists of estrogen receptor alpha signaling (AID 588514; calls by dose curve;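 further: 0% = vehicle only and 100% = reference agonist; nearly all actives have a fitted effect of over 70% in size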)
Method in brief: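 Read-out: CCF4 fluorescence from a beta-lactamase reporter in ER-alpha-UAS-bla HEK 293 cells after 18 hrs of compound exposure at 37 C. Normalized to 20 nM 17-beta-estradiol (100%) and DMSO (0%).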

[12] = molecular target: Voltage-gated inwardly rectifying potassium channel KCNH2 (Homo sapiens) (UniProt Q12809); test: qHTS Assay for Small Molecule Inhibitors of the Human hERG Channel Activity (AID 588834);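 further: top concentration of the series differs between compounds; on the % scale 0 is the no-effect control and ±100 the full control effect; lower thallium flux fluorescence means stronger hERG block; nearly all actives have a fitted effect of over 50% in size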
Method in brief: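 Thallium-flux (FluxOR) read-out on FDSS: fluorescence read 10 s before and 2 min after stimulation buffer. hERG-BacMam-transduced U2OS cells, compound exposure about 10 min. AC50 by standard Hill equation.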

[13] = Cell Viability - LYMP2-021 (AID 974);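 further: compound exposure lasts 24 hours at 37 °C; nearly all actives have a fitted effect of over 55% in size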; further: potency means the concentration at half of the fitted maximal effect
Method in brief: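 ATP luminescence (CellTiter-Glo, 30 min RT) after 24 h compound exposure at 37 C; 2500 human lymphoblastoid cells/well, 5 h settle beforehand. Cytotoxicity = concentration-dependent ATP drop, AC50 by Hill fit.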

[14] = molecular target: Peroxisome proliferator-activated receptor delta (Homo sapiens) (UniProt Q03181); test: qHTS assay for small molecule agonists of peroxisome proliferator-activated receptor delta signaling (AID 588534; calls by dose curve;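 further: 0% = DMSO basal wells and 100% = positive control agonist at 10 µM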)
Method in brief: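 Titration series tested in agonist mode on beta-lactamase reporter cells; 18 hrs at 37 C after a 5 hr pre-incubation. Readout: CCF4 fluorescence, 2 hrs RT. Hill equation gives EC50 and maximal response.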

[15] = molecular target: Peroxisome proliferator-activated receptor delta (Homo sapiens) (UniProt Q03181); test: qHTS assay for small molecule antagonists of peroxisome proliferator-activated receptor delta signaling (AID 588535);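 on max response: cells co-treated with a PPAR-delta agonist as stimulator during compound exposure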
Method in brief: as §1

[16] = qHTS assay to identify small molecules that stimulate interleukin-8 (IL-8) secretion (AID 651758; active means well fitted activation curve with a large enough effect in the signal ratio; the % refers to the signal ratio; further: 0% is about no effect)
Method in brief: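 Compounds are added to THP-1 cells (2000 per well) and left 16 hrs at 37 C. A labeled anti-IL-8 antibody pair is then added, and IL-8 secretion is measured by time-resolved FRET after 1-3 hrs at room temperature.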

Chain of Peroxisome proliferator-activated receptor delta (Homo sapiens) (Q03181 whole entry, looked up): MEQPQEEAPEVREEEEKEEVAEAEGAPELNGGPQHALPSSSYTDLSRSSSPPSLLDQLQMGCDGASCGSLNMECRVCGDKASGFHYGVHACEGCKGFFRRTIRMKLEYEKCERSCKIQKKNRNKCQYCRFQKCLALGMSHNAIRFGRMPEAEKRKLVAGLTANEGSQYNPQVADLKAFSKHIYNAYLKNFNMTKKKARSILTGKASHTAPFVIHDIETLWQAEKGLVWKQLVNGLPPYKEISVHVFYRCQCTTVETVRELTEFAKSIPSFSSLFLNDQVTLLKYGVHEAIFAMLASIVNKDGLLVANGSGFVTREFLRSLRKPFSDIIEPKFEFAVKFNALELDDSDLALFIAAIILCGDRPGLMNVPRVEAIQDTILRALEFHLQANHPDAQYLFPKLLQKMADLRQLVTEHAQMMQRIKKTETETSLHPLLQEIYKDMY
Chain of Glucocorticoid receptor (Homo sapiens) (P04150 whole entry, looked up): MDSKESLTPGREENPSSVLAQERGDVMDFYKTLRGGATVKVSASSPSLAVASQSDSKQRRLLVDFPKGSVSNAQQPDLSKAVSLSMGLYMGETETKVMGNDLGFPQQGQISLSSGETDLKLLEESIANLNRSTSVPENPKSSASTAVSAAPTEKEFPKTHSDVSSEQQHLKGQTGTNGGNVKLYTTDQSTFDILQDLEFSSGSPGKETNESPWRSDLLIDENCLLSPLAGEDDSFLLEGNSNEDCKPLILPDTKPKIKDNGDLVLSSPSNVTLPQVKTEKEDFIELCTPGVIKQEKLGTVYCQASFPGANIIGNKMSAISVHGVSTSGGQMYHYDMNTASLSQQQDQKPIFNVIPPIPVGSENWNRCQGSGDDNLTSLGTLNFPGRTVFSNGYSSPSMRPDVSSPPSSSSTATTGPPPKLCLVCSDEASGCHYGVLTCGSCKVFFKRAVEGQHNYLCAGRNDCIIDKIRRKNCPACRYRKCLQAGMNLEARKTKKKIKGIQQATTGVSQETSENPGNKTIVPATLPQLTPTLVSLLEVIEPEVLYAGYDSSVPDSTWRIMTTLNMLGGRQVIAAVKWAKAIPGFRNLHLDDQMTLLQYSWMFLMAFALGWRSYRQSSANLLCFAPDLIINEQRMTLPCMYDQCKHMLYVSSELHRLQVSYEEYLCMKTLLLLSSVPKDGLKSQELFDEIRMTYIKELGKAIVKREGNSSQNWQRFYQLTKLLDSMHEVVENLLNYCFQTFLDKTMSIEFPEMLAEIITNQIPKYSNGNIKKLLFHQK
Chain of Estrogen receptor (Homo sapiens) (P03372 whole entry, looked up): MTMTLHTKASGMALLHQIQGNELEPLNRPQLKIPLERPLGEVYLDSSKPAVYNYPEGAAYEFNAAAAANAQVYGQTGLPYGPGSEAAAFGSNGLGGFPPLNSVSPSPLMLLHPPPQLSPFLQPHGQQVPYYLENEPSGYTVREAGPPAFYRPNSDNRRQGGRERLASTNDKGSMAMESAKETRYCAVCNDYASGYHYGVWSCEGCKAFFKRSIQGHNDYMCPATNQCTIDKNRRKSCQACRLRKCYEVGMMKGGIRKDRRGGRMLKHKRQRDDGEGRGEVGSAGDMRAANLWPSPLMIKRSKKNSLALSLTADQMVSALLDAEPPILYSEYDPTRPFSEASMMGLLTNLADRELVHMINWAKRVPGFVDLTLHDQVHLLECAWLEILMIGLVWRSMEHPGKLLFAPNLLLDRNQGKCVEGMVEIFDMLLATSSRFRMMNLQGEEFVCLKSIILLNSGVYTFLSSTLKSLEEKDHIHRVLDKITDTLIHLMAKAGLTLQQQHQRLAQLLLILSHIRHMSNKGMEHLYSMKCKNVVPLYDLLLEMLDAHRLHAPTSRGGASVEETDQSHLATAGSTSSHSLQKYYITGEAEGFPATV
Chain of Voltage-gated inwardly rectifying potassium channel KCNH2 (Homo sapiens) (Q12809 whole entry, looked up): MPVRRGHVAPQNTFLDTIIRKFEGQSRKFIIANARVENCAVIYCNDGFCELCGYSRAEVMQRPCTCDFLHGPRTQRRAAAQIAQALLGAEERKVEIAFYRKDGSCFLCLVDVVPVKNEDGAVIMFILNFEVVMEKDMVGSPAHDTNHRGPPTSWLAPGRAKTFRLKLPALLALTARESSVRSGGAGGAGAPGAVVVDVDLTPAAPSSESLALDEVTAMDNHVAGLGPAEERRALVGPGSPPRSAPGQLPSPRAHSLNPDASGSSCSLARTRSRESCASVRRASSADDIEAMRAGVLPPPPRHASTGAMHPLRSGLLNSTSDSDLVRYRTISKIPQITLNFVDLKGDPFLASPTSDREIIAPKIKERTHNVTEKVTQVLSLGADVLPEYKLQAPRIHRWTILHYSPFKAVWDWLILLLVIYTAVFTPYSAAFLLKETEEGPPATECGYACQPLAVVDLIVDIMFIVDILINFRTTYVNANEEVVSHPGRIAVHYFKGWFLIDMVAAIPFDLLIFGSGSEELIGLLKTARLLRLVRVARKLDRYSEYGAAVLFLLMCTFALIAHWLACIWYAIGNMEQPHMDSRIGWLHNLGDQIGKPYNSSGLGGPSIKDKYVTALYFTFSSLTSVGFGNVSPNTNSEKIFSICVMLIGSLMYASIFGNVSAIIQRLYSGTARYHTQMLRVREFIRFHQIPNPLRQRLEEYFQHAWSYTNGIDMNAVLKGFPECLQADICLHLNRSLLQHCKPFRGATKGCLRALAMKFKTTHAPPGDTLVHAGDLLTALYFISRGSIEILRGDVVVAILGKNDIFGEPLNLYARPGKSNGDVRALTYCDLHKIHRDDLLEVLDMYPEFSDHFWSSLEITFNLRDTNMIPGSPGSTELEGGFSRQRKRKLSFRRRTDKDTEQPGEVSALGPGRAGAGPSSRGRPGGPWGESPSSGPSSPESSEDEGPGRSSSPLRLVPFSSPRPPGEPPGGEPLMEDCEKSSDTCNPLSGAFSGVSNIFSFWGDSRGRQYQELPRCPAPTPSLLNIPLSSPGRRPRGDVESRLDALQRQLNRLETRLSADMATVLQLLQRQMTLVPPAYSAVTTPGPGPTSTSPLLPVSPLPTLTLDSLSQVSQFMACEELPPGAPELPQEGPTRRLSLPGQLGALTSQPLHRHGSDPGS
Chain of Bile acid receptor (Homo sapiens) (Q96RI1 whole entry, looked up): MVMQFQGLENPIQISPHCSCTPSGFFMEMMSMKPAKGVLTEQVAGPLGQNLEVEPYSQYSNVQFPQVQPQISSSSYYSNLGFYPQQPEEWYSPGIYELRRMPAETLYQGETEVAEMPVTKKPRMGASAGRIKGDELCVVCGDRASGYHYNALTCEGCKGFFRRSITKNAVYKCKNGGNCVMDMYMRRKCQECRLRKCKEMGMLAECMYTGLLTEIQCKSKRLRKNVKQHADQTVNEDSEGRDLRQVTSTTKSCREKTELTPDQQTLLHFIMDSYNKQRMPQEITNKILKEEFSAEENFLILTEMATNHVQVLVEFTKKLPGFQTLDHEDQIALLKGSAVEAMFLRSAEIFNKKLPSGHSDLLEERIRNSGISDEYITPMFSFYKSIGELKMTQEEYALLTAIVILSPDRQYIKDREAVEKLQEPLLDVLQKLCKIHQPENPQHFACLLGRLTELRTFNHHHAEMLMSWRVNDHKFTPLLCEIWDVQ
Chain of Peroxisome proliferator-activated receptor gamma (Homo sapiens) (P37231 whole entry, looked up): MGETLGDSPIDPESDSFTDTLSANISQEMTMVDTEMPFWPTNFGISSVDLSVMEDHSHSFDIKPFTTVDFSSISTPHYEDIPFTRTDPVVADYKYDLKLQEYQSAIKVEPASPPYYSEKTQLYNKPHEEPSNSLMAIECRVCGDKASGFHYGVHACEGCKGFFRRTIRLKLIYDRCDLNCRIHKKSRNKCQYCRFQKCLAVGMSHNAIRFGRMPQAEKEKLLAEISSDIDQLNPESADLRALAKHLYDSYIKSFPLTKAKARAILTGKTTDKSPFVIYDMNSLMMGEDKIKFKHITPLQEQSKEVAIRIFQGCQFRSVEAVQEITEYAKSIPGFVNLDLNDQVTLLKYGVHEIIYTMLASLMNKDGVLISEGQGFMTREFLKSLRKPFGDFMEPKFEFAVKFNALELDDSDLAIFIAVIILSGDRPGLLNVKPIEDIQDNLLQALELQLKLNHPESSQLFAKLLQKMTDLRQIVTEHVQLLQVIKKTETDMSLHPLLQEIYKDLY

CCCCOCC1CO1 (stereo unspecified)
inactive: Potency [1] | outcome [2] | outcome [3] | Potency [4] | outcome [5] | outcome [6] | Potency [8] | Potency [9] | activation [10] -1.31%
13.9%: max response [7]

N#CC(Cl)(Cl)Cl
inactive: outcome [3] | Potency [4] | Potency [11] | outcome [5] | outcome [6] | Potency [12] | Potency [9]

CC(C)(C)OOC(=O)c1ccccc1
inactive: outcome [2] | Potency [13] | outcome [6] | outcome [14] | Potency [12] | Potency [9] | activation [10] -3.4% and 2.14%
-0.545%: max response [7]

BrCC(Br)C1CCC(Br)C(Br)C1 (stereo unspecified)
inactive: outcome [2] | outcome [3]

CC(C)OC(=O)Cc1ccccc1
inactive: Potency [1] | outcome [2] | Potency [4] | Potency [11] | outcome [6] | Potency [12] | Potency [9] | activation [10] -2.84%

O=[N+]([O-])/C=C/c1ccccc1
20.9%: max response [7]
active: Potency [1] 12.6 µM | Potency [13] 39.8 µM
inactive: outcome [2] | outcome [5] | outcome [6] | outcome [15] | Potency [8] | Potency [12] | activation [10] 10.5%

Cc1ccc(N)cc1Cl
inactive: Potency [1] | outcome [3] | Potency [13] | Potency [4] | Potency [8] | Potency [16]

O=C(Cl)c1ccccc1F
inactive: Potency [1] | outcome [2] | outcome [3] | Potency [13] | Potency [4] | outcome [14] | outcome [15] | Potency [8] | Potency [12] | activation [10] -0.282%
-9.33%: max response [7]

O=NN1CCCCC1
-27.9%: max response [7]
inactive: Potency [1] | outcome [2] | outcome [6] | outcome [14] | Potency [12] | Potency [9] | activation [10] -2.94% | Potency [16]

CC(C)(COCC1CO1)COCC1CO1 (stereo unspecified)
0.207%: max response [7]
inactive: outcome [2] | outcome [3] | Potency [4] | outcome [5] | outcome [6] | outcome [14] | Potency [12] | activation [10] 6.6% | Potency [16]

C=CCO
11.9%: max response [7]
inactive: Potency [1] | outcome [6] | outcome [14] | outcome [15] | Potency [12] | Potency [9]

CCC(Cl)[N+](=O)[O-] (stereo unspecified)
2.58%: max response [7]
inactive: Potency [1] | outcome [2] | Potency [13] | Potency [4] | Potency [11] | outcome [5] | outcome [14] | outcome [15] | Potency [8] | Potency [12] | activation [10] -1.08% | Potency [16]
